Assay [1] in a line: Human pregnane X receptor (PXR) small molecule agonists, qHTS cell viability counter screen (AID 1346977). Also: nearly all actives have a fitted effect of over 50% in size. Put shortly:
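Viability counter screen: CellTiter-Fluor signal in PXR-Luc HepG2 cells, 24hr compound exposure, 37C, 5% CO2.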
In general terms: In qHTS, concentration-response curves come from the screen itself.

Assay [2] can be described thus: Caspase-3/7 induction in HepG2 cells by small molecules, qHTS assay (AID 1346978). Also: nearly all actives have a fitted effect of over 15% in size. In outline: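 Wild-type HepG2 cells, 2,000/well, settled 5 hr at 37 C and 5% CO2, then compound-treated for 17 hr; caspase-3/7 activity read by luminescent Caspase-Glo 3/7 after 30 min at room temperature.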
Assay [3] is described as follows: Caspase-3/7 induction in CHO-K1 cells by small molecules, qHTS cell viability counter screen (AID 1346979). Also: nearly all actives have a fitted effect of over 35% in size. Also: potency is read from the fitted curve at half-maximal effect. Put shortly:
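Viability readout by fluorescence (CellTiter-Fluor) on wild-type CHO-K1 cells exposed for 16hr at 37C and 5% CO2 to compounds delivered in DMSO; reagent incubated 1hr before reading.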

A short description of assay [4]: Caspase-3/7 induction in CHO-K1 cells by small molecules, qHTS assay (AID 1346980). Also: nearly all actives have a fitted effect of over 15% in size. In outline: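 Wild-type CHO-K1 cells exposed to compounds for 17hr at 37 C, 5% CO2. Caspase-3/7 activity then measured by Caspase-Glo 3/7 luminescence after 30min at room temperature.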
A short description of assay [5]: Caspase-3/7 induction in HepG2 cells by small molecules, qHTS cell viability counter screen (AID 1346981). Also: series mostly up to about 92 µM; nearly all actives have a fitted effect of over 30% in size. In outline: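 Counter screen for cytotoxicity: HepG2 exposed 16 hr to compounds, then CellTiter-Fluor viability signal (fluorescence, 1 hr reagent incubation).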
Assay [6] concerns the target Cytochrome P450 2C19 (Homo sapiens) (UniProt P33261). The assay is described as follows: Cytochrome P450 Family 2 Subfamily C Member 19 (CYP2C19) small molecule antagonists: luciferase reporter qHTS assay (AID 1671197). Also: series mostly up to about 120 µM; nearly all actives have a fitted effect of over 65% in size. Put shortly: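 Quantitative high-throughput screen of the Tox21 library using CYP2C19 with proluciferin substrate. Reaction: NADPH regeneration, 37C, 1 h, after 10 min compound preincubation at room temperature. Readout: luminescence.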
(In a reporter assay the amount or activity of a reporter protein is the signal.)

Assay [7] addresses Cytochrome P450 2C9 (Homo sapiens) (UniProt P11712). Put plainly: Cytochrome P450 Family 2 Subfamily C Member 9 (CYP2C9) small molecule antagonists: luciferase reporter qHTS assay (AID 1671198). Also: nearly all actives have a fitted effect of over 50% in size. Also: potency is read from the fitted curve at half-maximal effect. Put shortly:
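P450-Glo proluciferin substrate with CYP2C9 enzyme; 10 min RT preincubation, then NADPH regeneration 1 h at 37C; luciferin detection reagent 20 min RT, luminescence in relative luminescence units.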

The target of assay [8] is Cytochrome P450 1A2 (Homo sapiens) (UniProt P05177). Put plainly: Cytochrome P450 Family 1 Subfamily A Member 2 (CYP1A2) small molecule antagonists: luciferase reporter qHTS assay (AID 1671199). Also: nearly all actives have a fitted effect of over 50% in size. Also: potency is read from the fitted curve at half-maximal effect. Put shortly: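 Signal from luciferin formed by CYP1A2 from a proluciferin substrate is read as luminescence, expressed in relative luminescence units. Compounds sit with enzyme 10 min, NADPH-driven reaction runs 1 h, all at room temperature.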
Sequence of Cytochrome P450 1A2 (Homo sapiens) (P05177 whole entry, looked up): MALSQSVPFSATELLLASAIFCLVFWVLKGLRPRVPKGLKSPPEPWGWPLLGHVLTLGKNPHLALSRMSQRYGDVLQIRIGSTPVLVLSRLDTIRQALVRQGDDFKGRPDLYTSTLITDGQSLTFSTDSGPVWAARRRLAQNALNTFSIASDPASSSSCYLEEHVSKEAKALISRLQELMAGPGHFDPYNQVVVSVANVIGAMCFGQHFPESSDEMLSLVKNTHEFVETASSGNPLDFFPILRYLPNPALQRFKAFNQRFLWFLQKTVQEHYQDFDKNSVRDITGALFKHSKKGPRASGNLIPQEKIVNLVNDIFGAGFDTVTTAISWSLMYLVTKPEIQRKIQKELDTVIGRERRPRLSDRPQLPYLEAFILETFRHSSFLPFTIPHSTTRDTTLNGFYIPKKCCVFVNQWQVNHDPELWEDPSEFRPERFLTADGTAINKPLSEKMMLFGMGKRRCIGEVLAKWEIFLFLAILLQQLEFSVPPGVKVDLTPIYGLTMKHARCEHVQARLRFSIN

Assay [9] addresses Voltage-gated inwardly rectifying potassium channel KCNH2 (Homo sapiens) (UniProt Q12809). The assay is described as follows: Human Ether-a-go-go-Related Gene (hERG) channel small molecule antagonists: fluorescence cell-based qHTS assay (AID 1671200).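 Also: hERG-expressing U2OS cells given a thallium stimulus after FluxOR II dye loading; series mostly up to about 77 µM; nearly all actives have a fitted effect of over 50% in size.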 Put shortly:
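Thallium served as the potassium surrogate; its influx into dye-loaded U2OS cells carrying the channel was measured by fluorescence over 2 min.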
For orientation: hERG is a cardiac potassium channel; its block is linked to QT prolongation.

Assay [10] addresses Cytochrome P450 3A4 (Homo sapiens) (UniProt P08684). Put plainly: Cytochrome P450 Family 3 Subfamily A Member 4 (CYP3A4) small molecule antagonists: luciferase reporter qHTS assay (AID 1671201). Also: nearly all actives have a fitted effect of over 50% in size. Also: potency is read from the fitted curve at half-maximal effect. In outline: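 Relative luminescence units after 20 min with luciferin detection reagent served as read-out. Beforehand, CYP3A4 turned over a proluciferin substrate for 1 h at room temperature with NADPH regeneration, following 10 min compound preincubation.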

Assay [11] has as its target Cytochrome P450 2D6 (Homo sapiens) (UniProt P10635). The assay is described as follows: Cytochrome P450 Family 2 Subfamily D Member 6 (CYP2D6) small molecule antagonists: luciferase reporter qHTS assay (AID 1671196). Also: nearly all actives have a fitted effect of over 50% in size. Also: potency is read from the fitted curve at half-maximal effect. In outline:
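Inhibition of CYP2D6 was gauged by loss of luminescence, since light produced tracks the luciferin generated from a proluciferin substrate. A 10 min room-temperature preincubation preceded 1 h NADPH-supported turnover.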

Assay [12] addresses Nuclear receptor subfamily 1 group I member 2 (Homo sapiens) (UniProt O75469). The assay is described as follows: Human pregnane X receptor (PXR) small molecule agonists, qHTS assay (AID 1346982). Also: nearly all actives have a fitted effect of over 35% in size. Also: potency is read from the fitted curve at half-maximal effect. In outline:
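Luminescence (ONE-Glo, 30 min RT) after 24 hr compound exposure of PXR-Luc HepG2 cells; cells rested 5 hr post-plating in 5% charcoal-stripped FBS medium.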

The target in assay [13] is Nuclear receptor subfamily 1 group I member 2 (Rattus norvegicus) (UniProt Q9R1A7). Put plainly: Rat pregnane X receptor (rPXR) activation by small molecules, qHTS assay (AID 1346983). Also: nearly all actives have a fitted effect of over 20% in size. Also: potency is read from the fitted curve at half-maximal effect. The following applies: rPXR luciferase reporter cells, One-Glo luminescence, 24 h; max activation: hits give high values. Put shortly: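 Cell-based rPXR activation assay: rPXR cells, 2,000 per well, rested 5hr at 37 C, then exposed to compounds in DMSO for 24 hr at 37 C. Luciferase activity read by One-Glo luminescence after 30 min at room temperature.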
Sequence of Nuclear receptor subfamily 1 group I member 2 (Rattus norvegicus) (Q9R1A7 whole entry, looked up): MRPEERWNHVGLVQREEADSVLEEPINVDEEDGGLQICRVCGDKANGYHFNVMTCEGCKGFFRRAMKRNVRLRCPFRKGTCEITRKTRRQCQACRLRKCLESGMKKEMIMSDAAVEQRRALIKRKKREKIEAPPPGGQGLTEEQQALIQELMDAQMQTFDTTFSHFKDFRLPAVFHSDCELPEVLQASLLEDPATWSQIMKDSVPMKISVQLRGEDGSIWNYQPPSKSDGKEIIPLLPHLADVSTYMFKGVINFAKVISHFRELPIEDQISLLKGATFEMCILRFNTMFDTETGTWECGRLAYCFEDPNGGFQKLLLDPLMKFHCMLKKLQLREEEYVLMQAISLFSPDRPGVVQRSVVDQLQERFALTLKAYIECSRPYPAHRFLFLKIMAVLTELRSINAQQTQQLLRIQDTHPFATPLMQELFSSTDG

For assay [14], the target named is Nuclear receptor subfamily 1 group I member 2 (Homo sapiens) (UniProt O75469). The assay is described as follows: CYP3A4 induction through human pregnane X receptor (PXR) by small molecules, qHTS assay (AID 1346984). Also: nearly all actives have a fitted effect of over 40% in size. In outline:
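DPX-2 reporter cells; 24h cpd, 37C; Luciferin-IPA 3uM final x3h; One-Glo 30 min RT; lumi read.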

Assay [15] shares this target. Put plainly: Human pregnane X receptor (PXR) activation by small molecules, qHTS assay (AID 1346985). Also: nearly all actives have a fitted effect of over 40% in size. Also: potency is read from the fitted curve at half-maximal effect. Put shortly: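 DPX-2 cells (HepG2 co-transfected with a PXR response element and a CYP3A4-promoter luciferase construct) were seeded at 2,000 per well, rested 5 hr at 37C, then exposed to DMSO-dissolved compounds for 24 hr. Activation was read as luciferase luminescence.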

Unmarked numbers belong to inactive results. Results filed as inconclusive are left out. The source made the active and inactive calls. Calls follow the shape of the dose curve; as a rule, active = well fitted curve in the direction sought with a large enough effect in the repeat runs; inconclusive = weak or mixed curves; inactive = no such curve, though single readings can be large; an effect the other way counts as inactive or inconclusive.
% is scaled to controls: 0 for no effect and ±100 for the full control effect.

Sequence of Cytochrome P450 2D6 (Homo sapiens) (P10635 whole entry, looked up): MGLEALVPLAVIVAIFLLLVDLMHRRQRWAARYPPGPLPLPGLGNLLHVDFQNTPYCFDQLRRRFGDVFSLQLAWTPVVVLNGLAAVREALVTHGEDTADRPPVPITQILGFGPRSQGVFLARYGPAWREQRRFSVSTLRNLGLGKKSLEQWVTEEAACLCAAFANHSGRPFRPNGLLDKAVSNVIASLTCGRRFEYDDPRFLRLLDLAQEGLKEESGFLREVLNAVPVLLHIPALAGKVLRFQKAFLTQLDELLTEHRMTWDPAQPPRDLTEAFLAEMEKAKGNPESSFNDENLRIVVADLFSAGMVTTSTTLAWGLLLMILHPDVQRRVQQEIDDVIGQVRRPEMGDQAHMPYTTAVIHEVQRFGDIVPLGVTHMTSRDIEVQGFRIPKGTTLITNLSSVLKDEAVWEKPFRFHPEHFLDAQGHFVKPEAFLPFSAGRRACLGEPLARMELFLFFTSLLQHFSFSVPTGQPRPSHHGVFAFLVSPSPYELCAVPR
Sequence of Nuclear receptor subfamily 1 group I member 2 (Homo sapiens) (O75469 whole entry, looked up): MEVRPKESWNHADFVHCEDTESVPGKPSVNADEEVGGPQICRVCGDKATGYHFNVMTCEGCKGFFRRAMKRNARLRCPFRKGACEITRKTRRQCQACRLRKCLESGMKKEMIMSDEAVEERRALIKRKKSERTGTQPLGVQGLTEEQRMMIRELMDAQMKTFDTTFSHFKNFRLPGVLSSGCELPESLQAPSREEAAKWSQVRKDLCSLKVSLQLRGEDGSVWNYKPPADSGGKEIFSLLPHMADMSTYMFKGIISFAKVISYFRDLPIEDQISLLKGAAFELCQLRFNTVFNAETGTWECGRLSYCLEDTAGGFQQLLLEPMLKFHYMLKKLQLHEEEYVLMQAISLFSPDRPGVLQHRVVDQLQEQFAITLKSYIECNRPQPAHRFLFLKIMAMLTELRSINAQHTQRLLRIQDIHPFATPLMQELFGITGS
Sequence of Cytochrome P450 2C9 (Homo sapiens) (P11712 whole entry, looked up): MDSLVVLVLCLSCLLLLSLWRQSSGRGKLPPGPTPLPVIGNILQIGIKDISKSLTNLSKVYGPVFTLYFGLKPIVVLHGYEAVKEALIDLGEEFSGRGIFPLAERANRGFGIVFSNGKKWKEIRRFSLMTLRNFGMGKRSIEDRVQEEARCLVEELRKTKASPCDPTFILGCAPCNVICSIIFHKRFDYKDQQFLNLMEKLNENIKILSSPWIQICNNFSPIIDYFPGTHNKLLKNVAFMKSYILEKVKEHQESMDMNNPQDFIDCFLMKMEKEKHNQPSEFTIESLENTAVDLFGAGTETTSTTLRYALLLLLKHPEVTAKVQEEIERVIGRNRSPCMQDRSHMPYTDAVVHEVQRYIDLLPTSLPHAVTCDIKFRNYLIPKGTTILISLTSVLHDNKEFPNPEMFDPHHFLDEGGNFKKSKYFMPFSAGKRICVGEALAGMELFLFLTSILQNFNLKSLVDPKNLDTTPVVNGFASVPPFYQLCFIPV
Sequence of Voltage-gated inwardly rectifying potassium channel KCNH2 (Homo sapiens) (Q12809 whole entry, looked up): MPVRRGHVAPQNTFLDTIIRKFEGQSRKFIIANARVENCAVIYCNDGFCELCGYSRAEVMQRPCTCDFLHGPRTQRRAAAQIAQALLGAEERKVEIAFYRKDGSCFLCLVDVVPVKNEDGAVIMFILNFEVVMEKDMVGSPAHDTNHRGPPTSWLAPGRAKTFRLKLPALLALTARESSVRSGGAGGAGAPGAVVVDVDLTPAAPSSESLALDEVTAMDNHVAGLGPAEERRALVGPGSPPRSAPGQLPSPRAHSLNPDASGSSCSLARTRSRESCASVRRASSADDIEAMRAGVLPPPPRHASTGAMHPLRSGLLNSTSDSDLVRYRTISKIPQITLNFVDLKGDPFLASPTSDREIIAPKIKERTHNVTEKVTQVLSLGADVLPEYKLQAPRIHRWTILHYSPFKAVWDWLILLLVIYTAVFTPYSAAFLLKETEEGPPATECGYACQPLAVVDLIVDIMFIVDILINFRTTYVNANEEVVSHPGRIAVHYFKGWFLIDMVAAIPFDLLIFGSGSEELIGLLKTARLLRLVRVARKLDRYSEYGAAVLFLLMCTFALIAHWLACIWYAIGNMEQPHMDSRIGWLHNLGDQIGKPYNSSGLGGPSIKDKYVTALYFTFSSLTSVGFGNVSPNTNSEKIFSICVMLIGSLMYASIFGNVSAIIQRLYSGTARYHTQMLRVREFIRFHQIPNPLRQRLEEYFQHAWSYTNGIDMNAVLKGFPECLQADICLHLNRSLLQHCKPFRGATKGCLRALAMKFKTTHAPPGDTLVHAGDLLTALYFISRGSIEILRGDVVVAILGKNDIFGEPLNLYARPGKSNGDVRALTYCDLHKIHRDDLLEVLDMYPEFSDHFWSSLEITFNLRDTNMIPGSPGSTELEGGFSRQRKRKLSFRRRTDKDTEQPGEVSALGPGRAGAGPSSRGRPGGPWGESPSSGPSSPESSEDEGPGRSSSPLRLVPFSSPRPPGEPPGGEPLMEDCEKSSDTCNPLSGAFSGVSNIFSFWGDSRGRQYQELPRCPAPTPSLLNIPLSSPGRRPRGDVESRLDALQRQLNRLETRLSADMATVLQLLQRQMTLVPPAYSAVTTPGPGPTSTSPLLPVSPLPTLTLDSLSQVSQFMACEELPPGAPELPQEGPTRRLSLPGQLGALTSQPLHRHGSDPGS
Sequence of Cytochrome P450 3A4 (Homo sapiens) (P08684 whole entry, looked up): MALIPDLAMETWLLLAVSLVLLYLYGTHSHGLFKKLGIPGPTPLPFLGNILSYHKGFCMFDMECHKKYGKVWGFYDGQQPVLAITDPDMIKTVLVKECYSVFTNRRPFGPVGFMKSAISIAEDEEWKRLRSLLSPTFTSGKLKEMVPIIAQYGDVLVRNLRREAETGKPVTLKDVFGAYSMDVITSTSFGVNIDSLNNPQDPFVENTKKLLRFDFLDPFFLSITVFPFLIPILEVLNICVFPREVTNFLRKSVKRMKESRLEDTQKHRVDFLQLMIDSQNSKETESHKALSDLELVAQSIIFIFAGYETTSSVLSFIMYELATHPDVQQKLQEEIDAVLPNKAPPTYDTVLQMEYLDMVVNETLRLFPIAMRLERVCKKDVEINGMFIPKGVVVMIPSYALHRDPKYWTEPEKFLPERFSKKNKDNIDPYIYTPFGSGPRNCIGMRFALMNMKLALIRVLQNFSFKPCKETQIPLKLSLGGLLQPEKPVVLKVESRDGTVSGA
Sequence of Cytochrome P450 2C19 (Homo sapiens) (P33261 whole entry, looked up): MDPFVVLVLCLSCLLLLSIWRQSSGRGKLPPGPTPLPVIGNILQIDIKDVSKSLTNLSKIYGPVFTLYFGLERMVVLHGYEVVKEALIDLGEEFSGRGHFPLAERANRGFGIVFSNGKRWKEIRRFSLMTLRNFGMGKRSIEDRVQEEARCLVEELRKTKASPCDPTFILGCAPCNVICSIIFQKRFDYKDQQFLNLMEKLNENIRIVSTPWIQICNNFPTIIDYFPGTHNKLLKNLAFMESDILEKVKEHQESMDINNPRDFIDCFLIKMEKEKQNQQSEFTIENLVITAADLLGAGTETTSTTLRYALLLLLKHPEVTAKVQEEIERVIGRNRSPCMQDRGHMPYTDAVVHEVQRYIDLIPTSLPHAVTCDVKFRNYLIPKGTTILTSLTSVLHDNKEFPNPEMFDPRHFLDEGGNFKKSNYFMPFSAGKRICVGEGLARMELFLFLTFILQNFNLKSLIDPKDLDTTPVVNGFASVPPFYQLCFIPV

As to `C[C@H]1C[C@H]2[C@@H]3CCC4=CC(=O)C=C[C@]4(C)[C@H]3C(=O)C[C@]2(C)[C@@]1(O)C(=O)CO`, the Potency result in assay [1], in assay [3], in [5], in assay [6], in assay [9] and in assay [10] was “inactive” each time. Besides, the compound was classed as inactive in assay [2] and in assay [4]. Moreover, the results for the Potency in [7] and in [8] were 13.8 µM (active) and 27.5 µM (active), respectively.
On to `CCOCC(C)O` (centres undefined), for which the Potency entry in assay [1], in assay [3], in assay [5], in assay [6], in [7] and in assay [9] was “inactive” each time. Also, in assay [10], the Potency result is “inactive”. For the same compound, the compound was called inactive in [2] and in assay [4].
Take `CCCC[N+](C)(CCCC)CCCC`: the Potency entry in assay [1], in assay [3], in assay [5], in assay [6], in [7] and in assay [8] was “inactive” in each case. Besides, the Potency result in [10] is “inactive”. Moreover, the compound was called inactive in assay [2] and in [4]. Further, the Potency in assay [11] is 2.77 µM (active).
With `C=C[Si](OC(C)=O)(OC(C)=O)OC(C)=O`, the Potency result in assay [1], in [3], in assay [5], in assay [6], in [7] and in [8] was “inactive” each time. In assay [9], the Potency entry was “inactive”. Also, the call in assay [2] and in assay [4] was inactive. Moreover, the Potency in [10] is 39.9 µM (active).
On to `COC(=O)C1=C(C)NC(C)=C(C(=O)OC(C)C)C1c1cccc2nonc12` (centres undefined), for which the Potency result in assay [1], in [14] and in assay [9] was “inactive” throughout. Moreover, the result in assay [2] and in assay [4] was inactive. Also, the Potency in [3] was 26.6 µM (active); in [12], 1.33 µM (active); in assay [13] it was 10 µM (active); in [15] it was 0.891 µM (active).
With `Cc1nc2ccc(CN(C)c3ccc(C(=O)N[C@@H](CCC(=O)O)C(=O)O)s3)cc2c(=O)[nH]1`, the Potency result in assay [1], in assay [3], in assay [12], in [14], in assay [15] and in [11] was “inactive” in each case. For the same compound, the Potency result in assay [6], in assay [7], in assay [9] and in assay [10] was “inactive” throughout. Further, the call in [2] and in assay [4] was inactive. Moreover, in assay [13], the max activation is -1.92%.
With `O=S(=O)(O)c1cc(O)c(O)c(S(=O)(=O)O)c1`, the Potency entry in [1], in assay [3], in assay [5], in [11], in [7] and in [8] was “inactive” in each case. Besides, the Potency entry in assay [9] and in assay [10] was “inactive” in each case. Moreover, the compound was classed as inactive in [2] and in [4].
For the compound `CCCO[Si](OCCC)(OCCC)OCCC`, the Potency result in assay [1], in assay [3], in assay [5], in assay [11], in [6] and in assay [7] was “inactive” each time. Further, the Potency result in [9] and in [10] was “inactive” each time. Further, the compound was called inactive in assay [2] and in assay [4].
Consider `CC/C=C\CCOC(C)OCC` (centres undefined), for which the Potency result in assay [1], in assay [3], in [12], in assay [11], in assay [6] and in [7] was “inactive” in each case. The Potency entry in [9] and in assay [10] was “inactive” in each case. Further, the outcome in assay [2] and in assay [4] was inactive.
On to `C[N+]1(C)CCCC(OC(=O)C(O)(c2ccccc2)c2ccccc2)C1` (centres undefined), for which the Potency result in assay [1], in assay [3], in [12], in [14], in assay [15] and in assay [6] was “inactive” in each case. Besides, the Potency entry in assay [7], in [8] and in assay [10] was “inactive” in each case. The call in [2] and in assay [4] was inactive. In addition, the max activation in assay [13] is -3.64%. Further, the Potency in assay [11] was 4.9 µM (active).

For the origin of these results see PubChem BioAssay (Tox21).
